Reference: PubChem BioAssay (NCATS)
Calls of active or inactive are those of the source. Calls come from the whole dose curve; as a rule, active = well fitted curve in the direction sought with a large enough effect; inactive = no such curve, though single readings can be large or run the other way.

These molecules were tested against Alpha-galactosidase (Coffea arabica) (UniProt Q42656) (assay: Counterscreen for Glucocerebrosidase Inhibitors: qHTS Assay for Coffee Bean alpha-Galactosidase at pH 5.9 (AID 998)). Conditions: coffee bean alpha-galactosidase enzyme assay; series mostly up to 76.9 µM.
Alpha-galactosidase (Coffea arabica), sequence (Q42656 whole entry, looked up): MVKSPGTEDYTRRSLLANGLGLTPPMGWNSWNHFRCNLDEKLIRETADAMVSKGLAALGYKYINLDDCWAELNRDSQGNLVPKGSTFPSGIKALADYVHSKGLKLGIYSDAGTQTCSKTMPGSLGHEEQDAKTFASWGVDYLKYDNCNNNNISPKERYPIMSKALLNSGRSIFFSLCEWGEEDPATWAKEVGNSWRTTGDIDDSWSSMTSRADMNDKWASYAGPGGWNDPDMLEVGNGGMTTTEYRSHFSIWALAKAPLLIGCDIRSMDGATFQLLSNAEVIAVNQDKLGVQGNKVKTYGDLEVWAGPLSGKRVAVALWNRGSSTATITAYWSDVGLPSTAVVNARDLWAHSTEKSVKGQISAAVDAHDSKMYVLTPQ
Outline: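 Fluorogenic 4-MU substrate hydrolysis, 80 uM substrate and 2 nM coffee bean alpha-galactosidase, pH 5.9 citrate buffer, 20 min at room temperature, then NaOH/glycine stop. Titration 0.7 nM–77 uM, normalized to no-enzyme and enzyme controls, AC50 via Hill equation.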
In the case of `O=C1NC(=O)C(c2ccccc2)(c2ccccc2)N1`, the outcome is reported as “inactive”. In the case of `CC(=O)N[C@@H](CS)C(=O)O`, the outcome is reported as “inactive”. With `CC1(C)NC(=O)N(c2ccc([N+](=O)[O-])c(C(F)(F)F)c2)C1=O` the outcome was “inactive”. In the case of `Nc1nc(N)c2nc(-c3ccccc3)c(N)nc2n1`, the outcome is reported as “inactive”. In the case of `CCCCc1oc2ccccc2c1C(=O)c1cc(I)c(OCCN(CC)CC)c(I)c1`, the outcome is reported as “inactive”. `NC[C@H](O)c1ccc(O)c(O)c1` was tested, and the outcome was “inactive”. For `COc1ccc(Cl)cc1C(=O)NCCc1ccc(S(=O)(=O)NC(=O)NC2CCCCC2)cc1`, the outcome was “inactive”. `NNCCc1ccccc1` was tested, and the outcome was “inactive”. In the case of `N=c1nc(N2CCCCC2)cc(N)n1O`, the outcome is reported as “inactive”. In the case of `CC/C(=C(\c1ccccc1)c1ccc(OCCN(C)C)cc1)c1ccccc1`, the outcome is reported as “inactive”. In the case of `O=C1CCc2cc(OCCCCc3nnnn3C3CCCCC3)ccc2N1`, the outcome is reported as “inactive”. `CN(C)CCC[C@@]1(c2ccc(F)cc2)OCc2cc(C#N)ccc21` was tested, and the outcome was “inactive”. `CN(Cc1cnc2nc(N)nc(N)c2n1)c1ccc(C(=O)N[C@@H](CCC(=O)O)C(=O)O)cc1` was tested, and the outcome was “inactive”. For `CC1=C(/C=C/C(C)=C/C=C/C(C)=C/C(=O)Nc2ccc(O)cc2)C(C)(C)CCC1`, the outcome was “inactive”. In the case of `O=C(c1ccc(OCCN2CCCCC2)cc1)c1c(-c2ccc(O)cc2)sc2cc(O)ccc12`, the outcome is reported as “inactive”.
